Records with an inconclusive call do not appear. Active and inactive are the calls of the source. Calls come from the whole dose curve; as a rule, active = well fitted curve in the direction sought with a large enough effect; inconclusive = small, poorly fitted or top-dose-only effect, or another doubt; inactive = no such curve, though single readings can be large; an effect the other way counts as inactive or inconclusive.
Key:
[1] = biological target: Cellular tumor antigen p53 (Homo sapiens) (UniProt P04637); test: Primary qHTS for small molecule compounds that upregulate eGFP-tagged delta133p53alpha (in N-terminal) cells. (AID 2060322); conditions: NCI-H358 eGFP-delta133p53alpha fluorescence, 24 h; activation: hits give high values;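 note: series mostly up to about 56 µM; 0% = DMSO vehicle and 100% = reference activator; nearly all actives have a fitted effect of over 75% in size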
Summary of the method: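 NCI-H358 cells pre-induced 24 h with 10 ng/ml doxycycline to express N-terminal eGFP-delta133p53alpha, then dosed 24 h at 37C without doxycycline; fixed, Hoechst-stained, GFP intensity by laser scanning cytometry, normalized to DMSO (0%) and 57.5 uM 5-azacytidine (100%).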

[2] = biological target: Aldehyde dehydrogenase, mitochondrial (Homo sapiens) (UniProt P05091); test: qHTS for Inhibitors of the Aldehyde Dehydrogenase Family (ALDH2) Primary screen (AID 2061308);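 note: plate controls were vehicle for no effect and reference inhibitor for full effect; nearly all actives have a fitted effect of over 55% in size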
[3] = biological target: Retinaldehyde dehydrogenase 3 (Homo sapiens) (UniProt P47895); test: qHTS for Inhibitors of the Aldehyde Dehydrogenase Family (ALDH1A3) Primary screen (AID 2061315);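 note: plate controls were DMSO vehicle for no effect and reference inhibitor for full effect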

Chain of Cellular tumor antigen p53 (Homo sapiens) (P04637 whole entry, looked up): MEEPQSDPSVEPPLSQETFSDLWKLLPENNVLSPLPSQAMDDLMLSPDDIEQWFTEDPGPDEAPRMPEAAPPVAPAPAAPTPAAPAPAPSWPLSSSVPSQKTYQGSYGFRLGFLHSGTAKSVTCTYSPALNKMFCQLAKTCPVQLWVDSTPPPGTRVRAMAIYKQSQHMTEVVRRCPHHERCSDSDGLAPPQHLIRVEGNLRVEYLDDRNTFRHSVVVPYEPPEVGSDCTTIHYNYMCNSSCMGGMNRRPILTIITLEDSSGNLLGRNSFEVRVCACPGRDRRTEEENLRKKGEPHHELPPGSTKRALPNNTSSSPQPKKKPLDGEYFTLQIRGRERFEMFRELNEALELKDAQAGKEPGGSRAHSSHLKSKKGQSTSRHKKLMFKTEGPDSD

COc1cc(C2OCC3(O)C(c4ccc(O[C@@H]5O[C@H](CO)[C@@H](O)[C@H](O)[C@H]5O)c(OC)c4)OCC23O)ccc1O (some centres not stated)
inactive: activation [1] -6.11% | Potency [2] | Potency [3]

CC1CCC23COC(=O)C2=CC(O)CC3C1(C)CCC1=CC(=O)OC1O (configuration not stated)
inactive: activation [1] 0.763% | Potency [2] | Potency [3]

C=C1OC2CC(C(=O)O)C=CC2NC1=O (configuration not stated)
inactive: activation [1] -19.8% | Potency [2] | Potency [3]

CC1CCC2C(C)(C)C(O)CCC2(C)C12Cc1c(O)cc3c(c1O2)CN(C(CCC(N)=O)C(=O)O)C3=O (configuration not stated)
inactive: activation [1] -13.7% | Potency [2] | Potency [3]

CC1(C)CC[C@]2(C(=O)O)[C@H](O)C[C@]3(C)C(=CCC4[C@@]5(C)CC[C@H](O[C@@H]6O[C@H](CO[C@@H]7OC[C@H](O)[C@H](O)[C@H]7O[C@@H]7OC[C@H](O)[C@H](O)[C@H]7O)[C@@H](O)[C@H](O)[C@H]6O)C(C)(C)C5CC[C@]43C)[C@@H]2C1 (some centres not stated)
inactive: activation [1] -4.46% | Potency [2] | Potency [3]

CC(=O)CCC1=C(C)C(O[C@@H]2O[C@H](CO)[C@@H](O)[C@H](O)[C@H]2O)C(O)CC1(C)C (some centres not stated)
inactive: activation [1] -3.82% | Potency [2] | Potency [3]

C=C1CC/C=C(/C(=O)O)CCC2C1CC2(C)C (configuration not stated)
inactive: activation [1] -4.58% | Potency [2] | Potency [3]

C/C=C1\[C@H](O[C@@H]2O[C@H](CO)[C@@H](O)[C@H](O)[C@H]2O)OC=C(C(=O)OC)[C@H]1CC(=O)O
inactive: activation [1] 3.82% | Potency [2] | Potency [3]

Cc1cc(Nc2nc(NC(C)c3ncc(F)cn3)ncc2Cl)n[nH]1 (configuration not stated)
inactive: activation [1] 8.04% | Potency [2] | Potency [3]

CC(O)C(O)/C=C/C=C/C(=O)O[C@@H]1C=C2COC(=O)[C@]2(O)[C@@]2(C)CCCC(C)(C)C12 (some centres not stated)
inactive: activation [1] -18.3% | Potency [2] | Potency [3]

CCOc1ccc2nc(SCCN3CCOCC3)[nH]c2c1
inactive: activation [1] -7.64% | Potency [2] | Potency [3]

CCC(C)/C=C(C)/C=C/C1=CC2=C(Cl)C(=O)C(C)(OC(C)=O)C(=O)C2=CN1C(CCCN=C(N)N)C(=O)O (configuration not stated)
inactive: activation [1] 16% | Potency [2] | Potency [3]

CC(C)[C@@](O)(c1ccc2cc(OC(F)F)c(OC(F)F)cc2c1)c1cn[nH]n1
inactive: activation [1] -0.333% | Potency [2] | Potency [3]

C[C@H]1[C@@H](O)[C@H](O)C2[C@]3(C)C([C@@H](O)[C@H]4OC(=O)[C@@H]1[C@@]24C)[C@](C)(O)C=C[C@H]3O[C@@H]1O[C@H](CO)[C@@H](O)[C@H](O)[C@H]1O (some centres not stated)
inactive: activation [1] 0.893% | Potency [2] | Potency [3]

CC1(C)CC[C@]2(C(=O)O)CC[C@]3(C)C(=CCC4[C@@]5(C)C[C@@H](O)[C@H](O)C(CO)(CO)C5CC[C@]43C)C2[C@@H]1O (some centres not stated)
inactive: activation [1] -9.16% | Potency [2] | Potency [3]

CC(C)=CCC/C(C)=C/Cc1ccc(O)c(C2OC(=O)c3cc(C(=O)O)cc(O)c32)c1O (configuration not stated)
inactive: activation [1] -1.53% | Potency [2] | Potency [3]

Nc1ccc(-n2nc(C(F)(F)F)cc2C(F)(F)F)cc1
inactive: activation [1] 0.893% | Potency [2] | Potency [3]

C=CC(C)(O)CO[C@@H]1O[C@H](CO)[C@@H](O)[C@H](O)[C@H]1O (some centres not stated)
inactive: activation [1] -16% | Potency [2] | Potency [3]

COc1cc(CN(CCN)C(=O)c2cccs2)ccc1OCc1ccccc1
inactive: activation [1] 24.3% | Potency [2] | Potency [3]

Nc1ncnc2c1ncn2[C@H]1O[C@@H](C(=O)N2CCN(CC(=O)Nc3cccc4c3CNC4=O)CC2)[C@H](O)[C@@H]1O
inactive: activation [1] -24.3% | Potency [2] | Potency [3]

CC1=C(CC/C(C)=C/C(=O)O)[C@@]2(C)CCCC(C)(C)C2CC1=O (some centres not stated)
inactive: activation [1] 6.25% | Potency [2] | Potency [3]

C/C=C(/C)C(=O)O[C@@H]1C[C@@H](OC(=O)/C(C)=C\C)[C@@]2(C)C3C(=O)C=C(C)C2C3C1(C)C
inactive: activation [1] -3.57% | Potency [2] | Potency [3]

CC1(C)C[C@H](O)C[C@@]2(C)OC(=O)C=C12
inactive: activation [1] 19.6% | Potency [2] | Potency [3]

C[C@@H]1O[C@@H](O[C@@H]2[C@@H](O)[C@H](O[C@H]3[C@H](O[C@H]4CC[C@@]5(C)C(CC[C@]6(C)C5CC=C5[C@@H]7CC(C)(C)CC[C@]7(C(=O)O[C@@H]7O[C@H](CO)[C@@H](O)[C@H](O)[C@H]7O[C@@H]7O[C@@H](C)[C@H](O[C@@H]8O[C@@H](C)[C@H](O)[C@@H](O)[C@H]8O)[C@@H](O)[C@H]7O)CC[C@]56C)[C@@]4(C)CO)O[C@H](C(=O)O)[C@@H](O)[C@@H]3O)O[C@H](CO)[C@H]2O)[C@H](O)[C@H](O)[C@H]1O (some centres not stated)
inactive: activation [1] -9.16% | activity change, negative = inhibition [2] 7.29% [at 11.2 µM] | activity change, negative = inhibition [3] -3.36% [at 11.2 µM]

Source: PubChem BioAssay (NCATS)
